Laboratory results: PubChem BioAssay (NCATS)
Results filed as inconclusive are left out. Active and inactive are the calls of the source. Calls follow the shape of the dose curve; as a rule, active = well fitted cell-killing curve with a large enough effect; inconclusive = small, poorly fitted or top-dose-only effect; inactive = flat fitted curve, though single readings scatter.

Assay: Quantitative highthroughput screen to assess conditional lethalithy of NOMO1 cells grown in RPMI1640 with dialyzed fetal bovine serum (RPMI+ds) (AID 1963877); also: nearly all actives have a fitted effect of over 30% in size
Conditions: NOMO1 in RPMI+dialyzed FBS viability, ATP luminescence, 48 h; series mostly up to 45.8 µM; viability: at the top concentration
Description: Assay Provider: Jason Cantor Ph.D.
Department of Biochemistry
University of Wisconsin-Madison, Madison, WI, USA
Chemical screening studies have identified drug sensitivities across hundreds of cancer cell lines but most putative therapeutics fail to translate. Discovery and development of drug candidates in models that more accurately reflect nutrient levels in human blood is a major challenge. Here we performed high-throughput screens in conventional versus Human Plasma-Like Medium (HPLM) to identify compounds that were "missed" when screening using the artificial culture condition. Sets of conditional anticancer compounds spanned phases of clinical development and included non-oncology drugs were assessed. […] We also traced conditional phenotypes for several chemotherapeutics to availability of HPLM-specific metabolites and confirmed others for compounds whose reported targets are encoded by nonessential genes. Our findings establish generalizable strategies for exploiting conditional lethality in HPLM to reveal therapeutic candidates and mechanisms of action in cancer cells.
Described herein are the results of each viability screens against three cell lines: NOMO1 (an acute myeloid leukemia cell line); P12-Ichikawa (a T-cell acute lymphoblastic leukemia); and SEM (a B-cell ALL). Each assay was screened using 3 different cell culture media: homemade human plasma-Like medium with 10% dialyzed fetal bovine serum (HPLM+ds); RPMI1640 with 10% untreated FBS and 5mM glucose (RPMI+s); and RPMI1640 with 10% dialyzed fetal bovine serum and 5 mM glucose (RPMI+ds).
PROTOCOL TABLE (as described by Inglese J, Shamu CE and Guy RK. 2007)
SEQUENCE No. (e.g., 1, 2, 3, etc.); […] (e.g., Cells, Incubation, Reagent, etc.); VALUE and DESCRIPTION.
1; Cells; 5 uL; white, solid bottom 1536-well Greiner assay plate.
2; Compounds; 23 nL; Kalypsis pin tool (Wako USA) equipped with a 1536-well pin head to transfer to the assay plates.
3; Incubation; 48 hours; 37C incubation.
4; Reagent; 3 uL; CellTiter Glo (Promega).
5; Incubation; 5 min, room temperature
6; Detection; Luminescence, Viewlux PerkinElmer.
NOTES (numbers refer to Sequence numbers above)
1. Briefly, 5 ul of cell reagent was dispensed using a Multidrop Combi Dispenser. The NOMO1 and SEM cells were plated at 500 cells/well and the P12-Ichikawa line at 1000 cells/well.
2. After seeding the cells, 23 nL of MIPE 4.1 library compounds (in DMSO) were added to each plate using a Kalypsys 1536 Pintool dispenser. Bortezomib at final concentration of […] and DMSO were added to each plate as positive and negative controls respectively. For each screen, MIPE 4.1 compounds were added over an eleven-point concentration range […] in 3-fold dilutions.
3. Each plate was covered with a stainless steel gasketed lid to prevent evaporation and incubated for 48 hour at 37C, 95% relative humidity, and 5% CO2.
4-5. Three microliter CellTilter-GloTM luminescent substrate mix (Promega) reagent was added to the assay plate and incubated at room temperature for 5 min.
6. The luminescence signal was measured using a ViewLux (PerkinElmer) multiplate reader with a 2 second exposure time per plate. Data for each compound were normalized as percent viability such that measurements for DMSO and the empty well controls in each plate were defined as 100% and 0%, respectively.
Potency is read from the fitted curve at half-maximal effect.

Structure (SMILES) | Potency | viability
Cc1cc(Nc2ncnc3ccc(-c4ccc(CNCCS(C)(=O)=O)o4)cc23)ccc1Oc1ccn2ncnc2c1 | 1.18 µM (active) | –
COc1ccc2cc(-c3nc(-c4ccc(S(C)=O)cc4)[nH]c3-c3ccncc3)ccc2c1 (stereo not given) | – | 102% (inactive)
C[C@@H]1CC=CC=CC=CC=C[C@@H](O[C@@H]2O[C@H](C)[C@@H](O)[C@H](N)[C@H]2O)C[C@@H]2O[C@](O)(C[C@@H](O)C[C@@H]3O[C@@H]3C=CC(=O)O1)C[C@H](O)[C@@H]2C(=O)O | – | 103% (inactive)
CCN(CC)CCNC(=O)c1c(C)[nH]c(C=C2C(=O)Nc3ccc(F)cc32)c1C | 0.303 µM (active) | –
COc1cc2nc(-c3ccc(N4CCN(C)CC4)cc3)nc(NCCN3CCOCC3)c2cc1OC | 0.743 µM (active) | –
N#CC(=Cc1ccc(O)c(O)c1)C(=O)NCc1ccccc1 | – | 94.7% (inactive)
C=CCc1cc(OC)c(O)c(C(=O)NCCO)c1 | – | 88% (inactive)
C=CC(=O)Nc1cccc(Nc2nc(NC3CCC(N(C)C)CC3)nc3c2ncn3C(C)C)c1 (stereo not given) | 2.35 µM (active) | –
O=C1CN2Cc3c(ccc(Cl)c3Cl)N=C2N1 | – | 91.7% (inactive)
C=C1C(=CC=C2CCC[C@]3(C)[C@@H]([C@H](C)CCCC(C)(C)O)CC[C@@H]23)C[C@@H](O)C[C@@H]1O | – | 78.6% (inactive)
O=C(O)COCCN1CCN(C(c2ccccc2)c2ccc(Cl)cc2)CC1 (stereo not given) | – | 105% (inactive)
CCNc1cc(NC2CCC(O)CC2)nc(Nc2ccc3c(ccn3Cc3ccccc3)c2)n1 (stereo not given) | – | 76.4% (inactive)
C=CCn1c(=O)c2cnc(Nc3ccc(N4CCN(C)CC4)cc3)nc2n1-c1cccc(C(C)(C)O)n1 | 0.418 µM (active) | –
C#CCN[C@@H]1CCc2ccccc21 | – | 97.9% (inactive)
C[C@]12CC[C@@H]3c4ccc(O)cc4C[C@@H](CCCCCCCCCS(=O)CCCC(F)(F)C(F)(F)F)[C@H]3[C@H]1CC[C@H]2O (stereo not given in full) | – | 97.7% (inactive)
CN1[C@@H]2CCC[C@@H]1CC(NC(=O)c1nn(C)c3ccccc13)C2 (stereo not given in full) | – | 99.5% (inactive)
CON=C(C(=O)N[C@@H]1C(=O)N2C(C(=O)O)=C(Cn3ccc(=N)n3CCO)CS[C@H]12)c1csc(N)n1 | – | 95.5% (inactive)
NC(=O)C1CCCc2c1[nH]c1ccc(Cl)cc21 (stereo not given) | 8.33 µM (active) | –
O=C(NC[C@H](O)CN1CCc2ccccc2C1)c1cc(NC2COC2)ncn1 | – | 78.2% (inactive)
CN1CCC(COc2cnc(-c3cccc(Cn4nc(-c5cccc(C#N)c5)ccc4=O)c3)nc2)CC1 | – | 103% (inactive)

Structure (SMILES) | Potency | viability
CCOCC(O)COc1ccc(NC(=O)CC[S+](C)C)cc1 (stereo not given) | – | 98.6% (inactive)
CCN1CCN(CC(=O)Nc2ccc(-c3cccc4c(=O)cc(N5CCOCC5)oc34)c3sc4ccccc4c23)CC1 | 3.72 µM (active) | –
C=C1C(=O)OC(CCCCCCCC)C1C(=O)O (stereo not given) | – | 99.1% (inactive)
O=C(O)c1cc(O)c2c(c1)C(=O)c1cccc(O)c1C2=O | – | 96.6% [at 92.2 µM] (inactive)
Nc1nc2ccc(OC(F)(F)F)cc2s1 | – | 90.7% (inactive)
CC(C)NCC(O)COc1ccc(COCCOC(C)C)cc1 (stereo not given) | – | 86.5% (inactive)
Cn1cc(C[C@@H](N)C(=O)O)c2ccccc21 | – | 86.6% [at 23.2 µM] (inactive)
CC(C)(C)C(=O)Oc1ccc(S(=O)(=O)Nc2ccccc2C(=O)NCC(=O)O)cc1 | – | 103% (inactive)
Nc1[nH]c(=O)ncc1F | – | 74.8% (inactive)
NC[C@@H]1O[C@@H](O[C@H]2[C@@H](O)[C@H](O[C@@H]3[C@@H](O)[C@@H](N)C[C@H](N)[C@H]3O[C@H]3O[C@H](CN)[C@@H](O)[C@@H](O)[C@H]3N)O[C@H]2CO)[C@H](N)[C@@H](O)[C@@H]1O | – | 98.3% (inactive)
Cc1cn([C@H]2C=C[C@@H](CO)O2)c(=O)[nH]c1=O | – | 103% [at 92.2 µM] (inactive)
CS(=O)(=O)c1ccc(C(=O)Nc2ccc(Cl)c(-c3ccccn3)c2)c(Cl)c1 | – | 92.4% (inactive)
Nc1ccc(S(=O)(=O)Nc2ncccn2)cc1 | – | 103% (inactive)
CN(C)CCc1c[nH]c2ccc(Cn3cncn3)cc12 | 1.18 µM (active) | –
O=c1n(CCCN2CCN(c3cccc(Cl)c3)CC2)nc2ccccn12 | – | 105% (inactive)
COC(=O)[C@@H]1CC2=CC(=O)CC[C@]2(C)[C@@]23O[C@@H]2C[C@@]2(C)[C@H](CC[C@@]24CCC(=O)O4)[C@@H]13 | – | 101% (inactive)
CN(C)c1cc(NC(=O)CNC(C)(C)C)c(O)c2c1C[C@@H]1C[C@H]3[C@H](N(C)C)C(=O)C(C(N)=O)=C(O)[C@@]3(O)C(=O)C1=C2O | – | 105% (inactive)
COc1ccc(CC2SC(=O)NC2=O)cc1C(=O)NCc1ccc(C(F)(F)F)cc1 (stereo not given) | – | 105% (inactive)
C=CC(=O)Nc1ccc2ncnc(Nc3ccc(OCc4cccc(F)c4)c(Cl)c3)c2c1 | 3.32 µM (active) | –
CC1(C)CC(=O)c2c(C(F)(F)F)nn(-c3ccc(C(N)=O)c(NC4CCC(O)CC4)c3)c2C1 (stereo not given) | 0.187 µM (active) | –
